Screens deposited in PubChem BioAssay by National Center for Advancing Translational Sciences (NCATS).
Cruzain inh Det – blocks cruzain activity in presence of Triton detergent. P25779. purified cruzain, Z-FR-AMC fluorescence, 0.01% Triton. Potency, µM, inactives show max response, negative = inhibition, usual class: inhibitors. 200,000 tested, 0.43% active. AID 1478;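 further: plate controls were neutral wells for no effect and buffer without enzyme for full effect; nearly all actives have a fitted effect of over 40% in size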
Target sequence (P25779 123-467 limits assumed): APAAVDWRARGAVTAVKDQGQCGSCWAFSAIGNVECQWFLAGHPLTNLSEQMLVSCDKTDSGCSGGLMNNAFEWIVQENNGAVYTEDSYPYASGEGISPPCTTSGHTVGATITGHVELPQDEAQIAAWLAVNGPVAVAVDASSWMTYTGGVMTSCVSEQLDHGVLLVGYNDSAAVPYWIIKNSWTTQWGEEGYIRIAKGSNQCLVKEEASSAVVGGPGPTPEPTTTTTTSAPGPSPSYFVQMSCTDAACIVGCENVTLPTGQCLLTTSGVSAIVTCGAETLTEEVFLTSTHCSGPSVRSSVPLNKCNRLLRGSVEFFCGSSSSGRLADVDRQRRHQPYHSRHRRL
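Detergent-containing arm of a paired screen for aggregation-based inhibition: 0.01% Triton X-100 present. Cruzain at 1.5 nM cleaved 2 uM Z-FR-AMC at pH 5.5 with 5 mM DTT; AMC fluorescence gain over 60 s measured activity.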
Cruzain inh noDet – cruzain (T. cruzi) inhibition without detergent; P25779; purified cruzain, Z-FR-AMC fluorescence, no detergent; Potency, µM, inactives show max response, negative = inhibition, actives largely listed as inhibitors; 200,000 tested, 2.3% active; AID 1476;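 further: plate controls were enzyme without inhibitor for no effect and buffer without enzyme for full effect; nearly all actives have a fitted effect of over 40% in size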
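Purified cruzain at 1.5 nM, pre-incubated 15 min with compound at room temperature in 100 mM sodium acetate pH 5.5, 5 mM DTT, 0.00005% Triton X-100. Reaction started with 2 uM Z-FR-AMC; AMC fluorescence increase over 60 s gives rate.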
The depositor's hits bear a star; ? = inconclusive; ! = a repeat was not active. The list is not random: actives were taken first. Their share in the collection is about 2.5%. The call rests on the fitted dose curve; in most records, active means well fitted curve in the direction sought with a large enough effect; inconclusive means small, poorly fitted or top-dose-only effect, or another doubt; inactive means no such curve, though single readings can be large; an effect the other way counts as inactive or inconclusive. Potency means the concentration at half of the fitted maximal effect.

SMILES	Cruzain inh Det	Cruzain inh noDet
Cc1ccc(NC(=O)c2ccc(OC(=O)COc3ccc(Cl)cc3C)cc2)cc1	7%	13µM*
Cc1c(C(=O)N(C)C2CCCCC2)sc2nc3ccc(N)cc3n12	2%	-7%
COc1ccc(C2NC(=O)c3sc(=S)n(-c4ccccc4)c3N2)cc1 (stereo unspecified)	0%	25µM*
COc1ccc(NC(=O)c2c(F)cccc2F)cc1S(=O)(=O)Nc1ccc(Br)cc1	-3%	16µM*
Nc1nc(SCc2ccccc2[N+](=O)[O-])c2[nH]cnc2n1	1%	2%
O=C(C/C=N/OCc1ccc(Cl)cc1)c1cnc(-c2ccccc2)s1	-4%	-30%
COc1cccc(-c2nc(-c3ccccc3)no2)c1	-3%	-1%
O=C(/C=C/c1ccc(O)cc1)c1ccc(NC2=C(N3CCCCC3)C(=O)c3ccccc3C2=O)cc1	-6%	13µM*
CCOC(=O)c1cc(-c2ccccc2)n(-c2cccc(C(=O)Nc3cccc(C(C)=O)c3)c2)c1C	-1%	?
COc1cc(/C=C2/C(=N)N3C=CSC3=NC2=O)ccc1OCCCOc1c(C)cccc1C	-1%	-8%
COc1ccc(OCCCn2cc(/C=C3/C(=N)N4C=C(C)SC4=NC3=O)c3ccccc32)cc1	-3%	25µM*
CCC(Sc1nnc2c3ccccc3n(CC)c2n1)C(=O)Nc1ccc(NC(C)=O)cc1 (stereo unspecified)	-9%	?
CCn1c2ccccc2c2cc(N)ccc21	-2%	7.9µM*
CN(c1ccccc1)S(=O)(=O)c1ccc(NC(=O)c2ccc(-c3ccccc3)cc2)cc1	3%	25µM*
c1ccc(-c2nc(-c3ccccc3)c(NC3CCCCC3)o2)cc1	2%	-7%
NC(=O)c1c(N)sc2c1CCCCC2	-21%	25µM*
N=c1oc2ccccc2cc1-c1nc(-c2ccccc2)cs1	-14%	?
O=C1OCCN1C(=O)[C@H]1[C@H](c2ccc(F)cc2)C(c2ccc(F)cc2)=NN1c1ccc(Br)cc1	-3%	25µM*
CN(C)c1ccc(NC(=O)CN2CCN(CC(=O)Nc3ccc(Br)cc3)CC2)cc1	0%	0%
Cc1ccc2c(nc3s/c(=C/c4cccs4)c(=O)n32)c1C	-2%	16µM*
Cc1ccc(-n2c3c(c(=O)[nH]c2=O)C(NC(=O)C(C)(C)C)(C(F)(F)F)C(=O)N3)cc1 (stereo unspecified)	-1%	10%
COCCCNc1nc2c(-c3ccccc3)nnn2c2ccccc12	0%	3%
O=C(Nc1cccc(-c2nc3ccccc3o2)c1)c1cc([N+](=O)[O-])ccc1N1CCOCC1	-4%	?
COc1ccc(C(=O)c2sc(Nc3cccc(OC)c3)c(C(=O)Nc3cccc(C)c3C)c2N)cc1	0%	6.3µM*
CCN(CCCNC(=O)c1ccc(Sc2ccc(F)cc2)c(NC(C)=O)c1)c1ccccc1	0%	11%
SMILES	Cruzain inh Det	Cruzain inh noDet
Cc1ccc2nc(SCc3nc(-c4ccccc4C)no3)[nH]c2c1	-24%	-7%
CCc1ccc(CNC(=O)C2CCN(C(=O)c3ccc(-n4ccc5ccccc54)s3)CC2)cc1	-4%	10%
COc1cc(/C=N/N=C(/N)c2nonc2N)cc(Br)c1OCc1cccc(C)c1	4%	-12%
O=C(/C(=N\Nc1ccc([N+](=O)[O-])cc1)Sc1nnnn1-c1ccccc1)c1ccccc1	-8%	?
O=C(Cn1c(=O)n(Cc2ccccc2)c(=O)c2sc3ccccc3c21)Nc1ccc(F)cc1	-1%	-9%
COC(=O)c1cc(OC)c(OC)cc1NC(=O)CN1C(=O)c2ccccc2C1=O	2%	?
Cc1ccc(OCCSc2nnc(NC(=O)c3ccco3)s2)cc1	4%	25µM*
O=c1c(O)c(-c2cc(O)c(O)c(O)c2)oc2cc(O)cc(O)c12	?	13µM*
COc1ccc(NC(=O)N2CC3(CCN(C(=O)c4ccncc4)CC3)C2)cc1	2%	-3%
O=C(Nc1c(C(=O)N2CCN(c3ccc(F)cc3)CC2)oc2ccccc12)c1c(F)cccc1F	-4%	4%
O=c1oc(-c2ccco2)nc2c1cnn2-c1ccccc1	-2%	0%
CC(=O)c1cc(C)oc1C	1%	-3%
Cc1ccc(-c2nnc(SCC(=O)NC3CCCC3)nc2-c2ccc(C)cc2)cc1	?	13µM*
CC1(C)C(=O)C(c2ccccc2)=C2CN3C(=O)N(CCc4ccccc4)C(=O)C3(Cc3ccc(F)cc3)C=C21 (stereo unspecified)	-3%	?
O=C(NCc1ccc2c(c1)OCO2)c1ccc2c(c1)N(Cc1ccccc1F)C(=O)c1ccccc1S2	-1%	?
Cc1ccc(NC(=O)Cn2c(-c3ccc4c(c3)OCO4)cn(-c3ccccc3)c2=O)cc1C	-8%	-21%
COc1cc(OC)cc(-c2nc3nc(C)c(CCC(=O)Nc4ccc(F)cc4F)c(C)n3n2)c1	1%	4%
Cc1cccc(CCNC(=O)c2cc(S(=O)(=O)N3CCCCC3)c[nH]2)c1	-4%	-22%
Cc1ccc(-c2cc(-c3ccccc3)c3c(N)c(S(C)(=O)=O)sc3n2)cc1	-8%	?
O=C(c1cccc([N+](=O)[O-])c1)N1CCN(c2ccc(Cl)cc2)CC1	0%	-4%
CCOc1ccc2nc(NC3=NC(c4ccc(OC)cc4)CC(=O)N3)nc(C)c2c1 (stereo unspecified)	8.9µM*	?
CCC1=C(OC(=O)N(CC)CC)N2C(=O)OC(=NCCOC)[C@]2(C)[C@H]2C1=CC[C@H]1C(=O)N(CC)C(=O)[C@H]12	8%	?
Cc1nc(S/C(=C/c2ccc(-c3ccc(Cl)cc3)o2)C(=O)O)n[nH]1	-2%	13µM*
CCC1CCCCN1C(=O)Cn1c(=O)oc2cc(S(=O)(=O)N3CCCCC3)ccc21 (stereo unspecified)	1%	4%
O=C(NCCCN1CCN(c2ccccc2F)CC1)c1cc2c(s1)-c1ccccc1OC2	-22%	23%
SMILES	Cruzain inh Det	Cruzain inh noDet
COc1cc2nc(SCc3ccc(Cl)cc3Cl)n(Cc3cccs3)c(=N)c2cc1OC	0%	7.9µM*
O=C(Nc1nc(-c2ccccc2)cs1)c1ccc(S(=O)(=O)N2CCc3ccccc32)cc1	-1%	6.3µM*
N#Cc1c2c(c(-c3ccco3)[nH]c1=O)CCCC2	-7%	-18%
Cc1ccc(N=Nc2c(C)[nH][nH]c2=O)c(C)c1	-4%	-1%
CCN(CC)c1ccc(NC(=O)/C=C\c2ccccc2Cl)cc1	-10%	25µM*
CN(CCC#N)C(=O)COC(=O)c1c2c(nc3ccccc13)/C(=C/c1ccco1)CC2	-12%	?
Cc1ccc(CNc2nc(-c3ccco3)nn2S(C)(=O)=O)cc1	-2%	2%
C=CCNC(=O)c1ccc(-c2nc(-c3ccc(Cl)cc3Cl)cs2)cc1	4%	-15%
N#Cc1ccc(-c2ccccc2)nc1SCC(=O)c1cccc(Cl)c1	2%	13µM*
O=C(Nc1ccc([N+](=O)[O-])cc1Cl)c1cc(Cl)ccc1O	5.6µM*!	13%
CC(CC(=O)O)(CC(=O)O)C(=O)O	-1%	3%
O=C(/C=C/c1ccccc1)NC(=S)Nc1ccc2c3c(cccc13)CC2	-6%	13µM*
CCN(CC)CCOc1ncnc2c1oc1ccccc12	-1%	-1%
COC(=O)c1cc(=O)[nH]c(=O)[nH]1	4%	2%
O=C(Nc1nc2c(s1)CCCC2)c1ccc(S(=O)(=O)N2CCCc3ccccc32)cc1	-2%	?
O=C(COC(=O)c1ccc(O)cc1)Nc1ccc(Cl)cc1C(=O)c1ccccc1	-11%	-12%
